The list is not random: actives were taken first. Their share in the collection is about 1.6%.
KCNQ2 pot: KCNQ2 (rat) channel potentiation; CHO-K1 KCNQ2, FluxOR thallium flux fluorescence; stronger effect = higher value; AID 2239; actives 0.54% (n = 310,000); B-score at 10 µM; O88943;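 active means fluorescence ratio B-score at least 3 SD of library B-scores, with initial fluorescence B-score within 3 of them, cut at about 5.3 in these data; same plate scores as AID 2156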;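 further: B-score of peak minus minimum over baseline fluorescence ratio after K+ and Tl+ stimulus; positive B-score means potentiation of KCNQ2 with more thallium influx and brighter signal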
KCNQ2 inh: inhibitors of rat KCNQ2 potassium channel; AID 2156; B-score at 10 µM; O88943; CHO-K1 KCNQ2, FluxOR thallium flux, 20 min; stronger effect = lower value; actives 1.1% (n = 310,000);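 active means fluorescence ratio B-score at most minus 3 library SDs, with starting brightness B-score within 2 library SDs, cut at about -5.5 in these data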
An asterisk follows results filed as active; i = inactive; · = no result shown.

SMILES | KCNQ2 pot | KCNQ2 inh
CCOc1cc(CNCCSc2nnnn2C)cc(Br)c1OCc1ccccc1 | · | i
Cc1nnc(SCc2ccccc2)nc1-c1ccccc1 | · | i
O=C(NC(=S)Nc1cccnc1)c1cc2ccccc2o1 | 8.09* | i
CC(=O)OC[C@H]1O[C@@H](n2ncc(=O)[nH]c2=O)[C@H](OC(C)=O)[C@@H]1OC(C)=O | 0.09 | i
CC(C)C(C(=O)NCc1ccco1)N(C(=O)CNS(=O)(=O)c1ccccc1)c1ccccc1 (centres undefined) | · | i
COc1cc2c(=O)n(Cc3ccco3)c(=O)n(CC(=O)c3cccc(Br)c3)c2cc1OC | · | i
CC(CNC(=O)c1ccc(C(C)(C)C)cc1)CN(C)C (centres undefined) | · | i
CCSc1nc2sc3c(c2c(=O)[nH]1)CC(C)(CC)OC3 (centres undefined) | · | i
CCOc1ccc2nc(SCc3cccc(C)c3)nc(C)c2c1 | 1.52 | i
COc1ccc(N=C2S/C(=C\c3ccc(C)o3)C(=O)N2CC(C)C)cc1 | -6.09 | -6.09*
Cc1cccc(C)c1NC(=O)c1sccc1SCc1cccc(C(F)(F)F)c1 | · | i
Cc1ccc(CS/C(Nc2ccccc2C)=C(\C#N)C(=O)NCc2ccco2)c(C)c1 | · | i
O=C(NCC(=O)N(Cc1ccccc1)C(C(=O)NCC1CCCO1)c1ccccc1)c1cccs1 (centres undefined) | -5.57 | -5.57*
Cc1nc2ccc([N+](=O)[O-])cc2[nH]1 | 0.64 | i
CCN(CC)C(=O)/C(=C\c1ccc2c(c1)OCO2)NC(=O)c1ccc(Br)cc1 | -6.51 | -6.51*
CCN1CCN(Cc2ccc(NC(=O)c3ccc(C)c(NC(=O)C(=O)c4c[nH]c5ccccc45)c3)cc2C(F)(F)F)CC1 | -7.83 | -7.83*
Clc1ccc(Cc2nnc(-c3ccccc3Br)o2)cc1 | -5.89 | -5.89*
Cc1ccc(/C=C2\SC(=S)N(CCC(=O)NCCCN3CCOCC3)C2=O)cc1 | · | i
CC1(C)CC1C(=O)Nc1ccc([N+](=O)[O-])cc1Br (centres undefined) | 1.36 | i
Cc1nn(-c2ccccc2)c(N)c1-c1ccccc1 | · | i
CCC1=NN(C(=O)c2ccc(Cl)cc2)C(O)(c2ccccc2)C1 (centres undefined) | 4.57 | i
CC1CCN(c2cc(C#N)c(C#N)cc2[N+](=O)[O-])CC1 | 0.25 | i
OC1(c2ccc(Cl)cc2)CN(c2ccccc2)C2=[N+]1CCS2 (centres undefined) | -7.15 | -7.15*
N#C/C(=C\c1ccc(O)c([N+](=O)[O-])c1)C(=O)NCc1ccccc1 | 0.12 | i
CCOCCn1c(SCc2ccccc2)nc2c1c(=O)[nH]c(=O)n2C | 0.03 | i
SMILES | KCNQ2 pot | KCNQ2 inh
COc1cc2c(cc1OC)-c1cc3ccc4c(c3c[n+]1CC2)OCO4 | · | i
O=C(CSc1ncn[nH]1)c1ccc2c(c1)OCCO2 | 1.39 | i
Cc1ccc(S(=O)(=O)N2CCN(CC(=O)NC3CCCc4ccccc43)CC2)cc1C (centres undefined) | -7.01 | -7.01*
CCCC(=O)N(CCN1CCOCC1)c1nc2c(C)cccc2s1 | · | i
C=CCNc1ncnc2c1cnn2-c1cccc(C)c1 | 0.38 | i
Cc1nn(C)cc1CNC(=O)c1cnn2c1NC(c1ccc(Br)cc1)CC2C(F)(F)F (centres undefined) | 2.66 | i
Cc1ccc(/C=C/C(=O)c2ccc(C)cc2)cc1 | · | i
O=C(O)c1cc(-c2cccs2)nc2cc3c(cc12)OCCO3 | 0.03 | i
Cc1c(-c2cc(Br)ccc2O)nc2cc3c(cc2c1C)OCO3 | · | i
Cc1sc2ncn(-n3c(C)ccc3C)c(=O)c2c1C | -5.72 | -5.72*
Cc1ccc(-c2noc(CN(C(=O)C(c3ccccc3)c3ccccc3)C(C)C)n2)cc1 | · | i
CCN(CC)CCCN1C(=O)C(O)=C(C(=O)c2ccco2)C1c1ccc(C)o1 (centres undefined) | 1.09 | i
CCc1cc2cc(C(=O)N3CCN(c4ccccc4)CC3)sc2s1 | · | i
FC(F)(F)c1cc(-c2ccco2)nc(NCc2ccccc2)n1 | · | i
COc1ccc(C(=O)CCN2CCN(c3ccc(OC)cc3)CC2)cc1 | · | i
Cc1ccc(C)c(NC(=S)NNC(=O)c2cc3c(s2)CCC(C)C3)c1 (centres undefined) | 11.3* | i
CCn1c(SCc2cccc(C)c2)nnc1-c1ccc(C)cc1 | -5.98 | -5.98*
CN(C)S(=O)(=O)c1cccc(NC(=O)c2ccc(COc3ccccc3)cc2)c1 | -5.84 | -5.84*
COc1ccc(OC)c(NC(=S)N2CCC(C(O)(c3ccccc3)c3ccccc3)CC2)c1 | 5.89* | i
O=[N+]([O-])c1cc(Cl)ccc1N1CCN(c2cccc(C(F)(F)F)c2)CC1 | -6.15 | -6.15*
O=S(=O)(O)c1ccc(N=Nc2ccccc2)cc1 | 0.12 | i
CN(C)S(=O)(=O)c1cccc(NC(=O)c2ccc(OC(F)(F)F)cc2)c1 | 2.49 | i
O=C(c1ccncc1)N(c1ccc2oc3c(c2c1)CCCC3)S(=O)(=O)c1cccc([N+](=O)[O-])c1 | · | i
CSc1c(CC(=O)NCCCO)n(Cc2ccccc2)c2ccccc12 | · | i
COc1ccc(-c2nc3cccc(C)n3c2NCc2ccco2)cc1OC | -6.01 | -6.01*
SMILES | KCNQ2 pot | KCNQ2 inh
O=C(NC1CCCCC1)C(c1cccs1)N(C(=O)Cc1c[nH]c2ccccc12)c1ccc(F)cc1 (centres undefined) | -6.76 | -6.76*
COc1ccc(OC)c(N2CC(O)(c3ccccc3)[N+]3=C2SCCC3)c1 (centres undefined) | · | i
COc1ccc2oc(C(=O)N(Cc3ccco3)Cc3cccs3)c(C)c2c1 | -5.77 | -5.77*
CCCC[C@@H]1C[C@H]1[C@@H](NC(=O)c1ccco1)c1ccc(Cl)cc1 | · | i
CC(C)C(CCNC(=O)CN1C(=O)c2ccccc2C1=O)c1ccco1 (centres undefined) | · | i
O=C(CCS(=O)(=O)c1ccc(Br)cc1)N1CCN(c2ccccc2Cl)CC1 | · | i
Clc1ccccc1CSc1snnc1-c1ccccc1 | -5.55 | -5.55*
Cc1cc(=O)c2cc(NC(=O)c3ccccc3Cl)ccc2[nH]1 | 0.3 | i
COc1cccc(-c2nn(-c3ccc(C)cc3)cc2C(=O)NCC(c2cccs2)N2CCOCC2)c1 (centres undefined) | -6.92 | -6.92*
COc1ccc(C[C@H]2CN3C(=NC[C@@H]3Cc3ccccc3)N2CCNC(=O)c2ccc(C)c(Br)c2)cc1 | -5.84 | -5.84*
COc1ccc(C(=O)c2no[n+]([O-])c2C(=O)c2ccc(OC)cc2)cc1 | · | i
COc1cccc(-c2nc(CS(=O)(=O)CC(=O)NCc3ccccc3)c(C)o2)c1 | -5.86 | -5.86*
CC(=O)c1c(C)[nH]c(C(=O)Nc2nc(-c3ccc(-c4ccccc4)cc3)cs2)c1C | -7.64 | -7.64*
Cc1cccc2cc(C(c3nnnn3Cc3ccccc3)N3CCN(c4ccccc4)CC3)c(=O)[nH]c12 (centres undefined) | -9.04 | -9.04*
O=S(=O)(Cc1ccccc1)N1CCCCCC1 | · | i
COc1cc(/C=N/O)ccc1OCc1ccc(Cl)cc1 | · | i
Fc1ccccc1Cc1noc(CN2CCN(c3ccc(Cl)cn3)CC2)n1 | -5.6 | -5.6*
CN(Cc1ccc(F)cc1)C(=O)c1cccc(S(=O)(=O)NCc2ccccc2)c1 | · | i
